# High-throughput results (PubChem)
# Compounds with a hit are over-represented: about 1.6% of the library has one in this group of screens.
# PfHsp40 yeast: compounds rescuing yeast from Plasmodium falciparum HSP40 toxicity; S. cerevisiae expressing PfHsp40, growth rescue, ATP luminescence; growth rescue, % at 12.5 µM; actives 0.68% (n = 340,000); in the data active means growth rescue above about 28%, passing the limit was not always enough;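 further: yeast W303a lacking pdr1 and pdr3 grown in galactose medium; growth measured after three days at 30 °C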
# CCHFV vOTU inh: blocks the CCHF virus ovarian tumor domain protease; CCHFV vOTU protease, Pep-AMC fluorescence; inhibition, % at 11.5 µM; actives 0.55% (n = 370,000); AID 651958; in the data active means inhibition above about 30%
# BJeLR lethal: kills HRASV12-expressing BJeLR cells; BJeLR (HRASV12) viability, CellTiter-Glo ATP luminescence, 48 h; inhibition, % (concentration not given with the values); actives 0.17% (n = 300,000); AID 1554; in the data active means inhibition above about 50%
# Sa ugtP lethal: compounds lethal to S. aureus RN4220 ugtP deletion mutant | OD600 growth, 16 h | growth inhibition, % (concentration not given with the values) | actives 0.54% (n = 330,000) | AID 1259309; in the data active means growth inhibition above about 68%
# Sa RN4220 lethal: kills Staphylococcus aureus RN4220; AID 1259311; inhibition, % (concentration not given with the values); S. aureus RN4220 growth, OD600, 16 h; actives 0.33% (n = 330,000); in the data active means inhibition above about 85%
# Hits are given with their value; . = inactive; / = no result given.
SMILES,PfHsp40 yeast,CCHFV vOTU inh,BJeLR lethal,Sa ugtP lethal,Sa RN4220 lethal
O=c1c(O)cccc2cc(O)c(O)c(O)c12,627,.,.,.,.
Cc1nc(NN=Cc2cccc(F)c2)cc(N2CCOCC2)n1,/,/,/,.,.
CCCC=C1CCCOC(C(=O)NCc2ccc(C)o2)(C(F)(F)F)C1 (stereo not drawn),/,/,/,.,.
COc1ccc(-c2sc3ccccc3c2-c2ccc(OCCN(C)C)cc2)cc1,.,.,/,100,101
CC1=CC(C)[C@H](C=Nn2c(=O)[nH]c3c([nH]c4ccc(Br)cc43)c2=O)C(C)C1 (stereo partly drawn),/,/,/,66,.
Cc1nnc(NN=Cc2cc([N+](=O)[O-])c(N3CCC(C)CC3)cc2N2CCC(C)CC2)n1N,/,/,/,.,.
CCCCCCCCCOC(=O)C1N2C(=O)[C@@H](NC(=O)COc3ccccc3)[C@H]2SC1(C)C (stereo partly drawn),.,.,.,/,/
Cc1ccc(Cl)cc1NC(=O)CSc1sc2c(O)cc(=O)[nH]c2c1C#N,47,.,.,.,.
COCCn1c(SCC(=O)Nc2ccc(F)cc2)nc2c([nH]c3ccccc32)c1=O,.,.,.,.,.
N#Cc1c2ccc(O)cc2n2ccccc12,55.2,.,.,.,.
CCOC(=O)c1oc2ccc(CNC3CCCCC3)c(Cl)c2c1C,.,.,.,82,.
Cc1cc(C)c2c(N)c(C(=O)c3ccc(Br)cc3)oc2n1,.,.,.,.,93
N#CC(=NNc1cccc(Cl)c1)C(=O)c1ccccc1,/,/,/,100.0,100.1
Cc1ccc(-c2nc3ccc(Cl)cc3c(=O)n2O)cc1,355,.,.,.,.
CC1=NN(c2ccccc2)C(=O)C1=Cc1cn(CCC#N)nc1-c1ccc(Cl)cc1,/,/,/,.,.
COC(=O)c1ccc(N2C(=O)CC(N(C)CCc3ccc(OC)c(OC)c3)C2=O)cc1 (stereo not drawn),450.7,.,.,.,.
Cn1nnnc1SCC1=C(C(=O)O)N2C(=O)C(NC(=O)Cn3nc(C(F)F)cc3C3CC3)C2SC1 (stereo not drawn),.,.,.,100.7,100.1
CN(C)C1=NCC(Cc2ccccc2)N1CCc1cccc(F)c1 (stereo not drawn),/,/,/,.,.
Cc1ccc(C)c(NN=C2CCCNC2=O)c1,/,/,/,.,.
CN(Cc1ccc(C(F)(F)F)cc1)C(=O)c1ccc(Oc2ccccc2)cc1,.,.,.,.,.
Cc1ccc(NS(=O)(=O)c2ccc(NC(=O)CN(c3cc([N+](=O)[O-])ccc3C)S(C)(=O)=O)cc2)c(C)c1,.,.,65.0,.,.
COc1cccc(C=Nn2cnnc2)c1OCc1ccccc1,/,/,/,.,.
C[C@@]12C(=O)Nc3ccc(Br)cc3C(=O)N1[C@H]1c3ccccc3OC[C@@H]1[C@@H]2c1ccccc1,127.6,/,/,/,/
CC(C)c1onc(C(=O)N2CCN(c3ccccc3)CC2)c1[N+](=O)[O-],.,.,.,.,.
CC(=O)Nc1ccc(NC(=O)CN(c2cccc([N+](=O)[O-])c2)S(C)(=O)=O)cc1,.,.,68.6,.,.
SMILES,PfHsp40 yeast,CCHFV vOTU inh,BJeLR lethal,Sa ugtP lethal,Sa RN4220 lethal
Cc1cccc(C)c1NC(=O)COC(=O)c1ccc([N+](=O)[O-])o1,32.3,.,.,.,.
O=C(Nc1nc(-c2cccs2)c(C(=O)C(F)(F)F)s1)c1ccccc1,.,.,.,.,88.2
Cc1noc(C)c1NC(=O)Nc1ccc2c(c1)C(=O)N(C(C)CO)CC(C)C(CN(C)C(=O)NC(C)C)O2 (stereo not drawn),/,/,/,.,.
Cc1ccc2cccc(NS(=O)(=O)c3ccccc3)c2n1,/,.,69,/,/
O=P(Nc1cccnc1)(Oc1ccccc1Cl)Oc1ccccc1Cl,411,.,.,.,.
CC(=O)NC(c1ccc(Cl)cc1Cl)c1ccc2cccnc2c1O (stereo not drawn),444.6,.,.,/,/
CCc1ccc(-c2cc(C(=O)N3N=C(C(F)F)CC3(O)C(F)F)c3ccccc3n2)cc1 (stereo not drawn),174,.,.,.,.
O=C(Nc1scc(-c2ccccc2)c1C(=O)O)c1ccccc1F,.,.,.,.,.
c1ccc(-c2n[nH]c(-c3ccccc3)c2-c2nc3ccccc3[nH]2)cc1,30.0,.,.,.,.
CCCCCCC[C@@H](C/C=C/CCC(=O)N(C)C/C(=C/Cl)C/C(=C\C(=O)N1CC(OC)=CC1=O)OC)OC,36.5,.,/,.,.
NC(=NO)c1ccc(NC(=O)c2ccc(Br)o2)cc1,/,/,/,.,.
Cc1ccc(NC(=S)NC(=O)C2CCCC2)c(Br)c1,118.8,.,/,93.1,.
CCc1ccc(N2CC(C(=O)NN=Cc3ccccc3)CC2=O)cc1 (stereo not drawn),/,/,/,.,.
COc1ccccc1-c1c(-c2ccc(OCC(=O)NN)cc2O)n[nH]c1C(F)(F)F,.,.,.,.,.
Cc1ccc2[nH]c3c(=O)n(N)c(=O)[nH]c3c2c1,/,.,.,.,.
CCOC(=O)C(Cc1nc(OCc2ccccc2)cc(OCc2ccccc2)n1)=NO,.,.,/,87,.
Cc1cccc(COCC(Cc2ccccc2)N2CCN(C(=O)c3ccc(Cl)c(Cl)c3)CCC2=O)c1 (stereo not drawn),.,.,.,.,.
C=CCOc1ccccc1CN(C(=O)CCl)c1ccc2c(c1)OCO2,.,.,125,/,/
COC(=O)CC1=C(C(=O)OC)C2(C(=O)Nc3c(C)cccc32)C(C#N)=C(N)O1 (stereo not drawn),.,.,.,94.5,97.3
Cc1ccc(-c2csc(NC(=O)c3ccccc3F)c2C(=O)O)cc1,34,.,.,.,.
C#CCOCCOCCOCCNc1nc(N2CCN(C(=O)Cn3cc(CC(C)O)nn3)CC2)nc(N2CCN(C(=O)C(C(C)CC)n3cc(CCCN=C(N)N)nn3)CC2)n1 (stereo not drawn),/,/,/,.,.
COC(OC)c1ccnc(-c2ccc(OC(C)=O)cc2)n1,51.7,.,.,.,.
O=C(OCc1ccc(F)cc1)c1ccc2c(c1)-c1ccccc1C2=O,.,.,.,.,.
COc1ccc(OC)c(NC(=O)C(=O)NN=C(C)CC(=O)Nc2ccc(Cl)cn2)c1,/,/,/,.,.
COc1cc(C=NNC(=O)c2c(-c3c(Cl)cccc3Cl)noc2C)ccc1OCC(N)=O,/,/,/,.,.
SMILES,PfHsp40 yeast,CCHFV vOTU inh,BJeLR lethal,Sa ugtP lethal,Sa RN4220 lethal
CN(Cc1ccccc1)C(=O)NC1CCCCC1,.,.,.,.,.
O=C(NC(=S)Nc1ccc(Oc2ccc(Cl)cc2)cc1)c1ccccc1,.,.,.,85.8,.
O=[N+]([O-])c1ccc(Cl)c(C=NN2CCN(Cc3ccc(Cl)cc3)CC2)c1,/,/,/,.,.
CC(=O)Nc1ccc(S(=O)(=O)Nc2cccc3cccnc23)cc1,.,.,.,.,.
O=C(Nc1cccc(NC(=O)c2cccc(F)c2)n1)c1cccc(F)c1,.,.,.,.,90.3
C/C(=N\Nc1nc2ccccc2[nH]1)c1ccccn1,.,.,74,/,/
O=C(/C=C/c1ccc(Cl)cc1)N1CCN(c2c(Cl)cccc2[N+](=O)[O-])CC1,.,.,.,.,.
c1ccc(-c2nnc(SCC3CCCO3)nc2-c2ccccc2)cc1 (stereo not drawn),.,.,.,.,.
